Test results from PubChem BioAssay AID1347076 (National Center for Advancing Translational Sciences (NCATS), 2019).
In all, about 400,000 compounds went through this assay and about 13,000 (3.2%) were called active. Another 18% or so got no clear call; they are omitted. This excerpt belongs to a sample that is enriched for actives. A number with no mark means an inactive call. Calls follow the shape of the dose curve; as a rule, active = well fitted cell-killing curve with a large enough effect; inconclusive = small, poorly fitted or top-dose-only effect, or effect the other way; inactive = flat fitted curve, though single readings scatter.

Test: qHTS assay for MDR1-selective chemotherapeutics: Primary screen using the drug-selected MDR subline cells KB-V1; also: nearly all actives have a fitted effect of over 60% in size
Settings: KB-V1 MDR cells viability, CellTiter-Glo, 72 h; series mostly up to 46.1 µM; activity change, negative = cytotoxicity: at the top concentration
Outline: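 KB-V1, DMEM (no phenol red) + 10% FBS; cpd pin-transferred, titration series; 72 h, 37 degrees C; CellTiter-Glo, luminescence. Data normalized, curve-fit.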
% is scaled to controls: 0 for no effect and ±100 for the full control effect; potency is read from the fitted curve at half-maximal effect.

Structure (SMILES)	activity change, negative = cytotoxicity	Potency
Cc1ccc(-c2nc(COC(=O)c3c(C)noc3C)cs2)cc1		23.1 µM (active)
COc1ccc(NS(=O)(=O)c2cc(C(=O)Nc3ccccc3C(=O)O)ccc2C)cc1	17%	
C[C@@H]1CN([C@@H](C)CO)S(=O)(=O)c2ccc(C#Cc3cccc(F)c3)cc2O[C@H]1CN(C)S(=O)(=O)c1cn(C)cn1	9.43%	
Oc1ccc(Br)cc1/C=N/Nc1ccccn1	0.606%	
CSCCC(NC(N)=O)C(=O)N(C)CC(=O)Nc1ccc(C)cc1 (stereo not drawn)	1.58%	
CS(=O)(=O)Nc1ccc(C(=O)N2CCCC2)cc1	-3.08%	
CCc1nc2ccc(C(=O)Nc3cccc(OC)c3)cn2c1N(CCC(C)C)CCN(C)C	3.09%	
CC(C)NC(=O)C1(C)CCCCCN1C(=O)c1ccc(-c2ccccc2)cc1 (stereo not drawn)	-1.14%	
Cc1ccccc1NC(=O)c1cc(S(=O)(=O)Nc2cccc(C(=O)O)c2)ccc1Cl	28%	
COc1cccc(C(O)c2nc(-c3ccc(C)c(C)c3)cs2)c1 (stereo not drawn)	-4.18%	
O=C1c2ccccc2C(=O)N1CCC#Cc1ccc2cc(C3(O)CCCCC3)oc(=O)c2c1	4.63%	
COc1ccc(COC[C@H](CC(C)C)N2CCN(C(=O)c3cccc(C(F)(F)F)c3)CCC2=O)cc1	-8.45%	
C[C@@H]1CN([C@H](C)CO)C(=O)CCCn2cc(nn2)CO[C@H]1CN(C)S(C)(=O)=O	-10.7%	
CCC(c1nnnn1Cc1ccccc1)N(Cc1cc2cc(OC)ccc2[nH]c1=O)CC1CCCO1 (stereo not drawn)	-4.04%	
COc1ccc(NC(=O)C2Cc3c(-c4cccc(NC(C)=O)c4)ccnc3O2)cc1OC (stereo not drawn)	-18.5%	
O=C(Cn1cnc2c(cnn2-c2ccccc2)c1=O)NCc1ccccc1		5.17 µM (active)
CC1=C(C(=O)N2CCOCC2)CC(CC(=O)NCc2ccco2)C(=O)N1Cc1ccc(F)cc1 (stereo not drawn)	-14.3%	
COc1ccccc1CCNS(=O)(=O)c1cn(C)nc1C	14.6%	
CNC[C@H]1OCc2cnnn2CCCC(=O)N([C@H](C)CO)C[C@@H]1C	-19.9%	
S=C(Nc1ccc(Br)cc1Cl)NC1CCN(Cc2ccccc2)CC1		11.6 µM (active)
O=C(Nc1cccn(Cc2c(Cl)cccc2Cl)c1=O)c1ccc(Cl)cc1		3.66 µM (active)
CCOc1cc(/C=N/O)ccc1OCc1ccccc1F	0.0138%	
Cc1ccc(OCC(=O)Nc2ccccc2Sc2ccc(Cl)cc2)c([N+](=O)[O-])n1		9.2 µM (active)
Cc1cccc(C(=O)NCCc2nc3ccccc3n2Cc2ccccc2Cl)c1	-0.81%	

Structure (SMILES)	activity change, negative = cytotoxicity	Potency
O=C1NC(c2cc3c(cc2Cl)OCO3)Oc2ccccc21 (stereo not drawn)	0.321%	
O=C(Cn1cc(C(F)(F)F)ccc1=O)N/N=C/c1ccc(Cl)cc1Cl	-21.2%	
Cc1ccc(Oc2cc(NC(=O)CCCn3nc(C)c([N+](=O)[O-])c3C)cc([N+](=O)[O-])c2)cc1		10.3 µM (active)
O=C(Nc1nnc(C2CC2)s1)c1cc(Cl)sc1Cl	13.8%	
COc1ccc(NC(=O)CSc2nnnn2-c2cccc(OC)c2)cc1	10.7%	
O=C1c2cccc(OCC(=O)N3N=C(c4cccs4)CC3c3ccc(F)cc3)c2CCN1Cc1ccccc1 (stereo not drawn)		1.64 µM (active)
COc1ccc(CCC(=O)Nc2ccc(Cl)c(S(=O)(=O)N3CCOCC3)c2)cc1OC		16.4 µM (active)
COC(=O)C(Cc1c[nH]c2ccccc12)NC(=O)CCNC(=O)c1ccco1 (stereo not drawn)	27.7%	
COC(=O)CSc1nc2ccccc2c(=O)n1Cc1ccccc1	10.7%	
Cc1c(NC(=O)COC(=O)/C=C/c2cccc(F)c2)c(=O)n(-c2ccccc2)n1C	6.17%	
O=C(C1CCCO1)N1CCN(C(=O)C23CC4CC(CC(C4)C2)C3)CC1 (stereo not drawn)	18.8%	
CSCCC(C(=O)NC(C)(C)C)n1c(-c2ccccc2)nc2ccccc21 (stereo not drawn)	-25.2%	
Cc1ccccc1NC(=O)NNC(=O)OC(C)(C)C	15.7%	
CCn1c(COc2c(C)cccc2C)nnc1SCc1nc2ccccc2c(=O)[nH]1	-6.81%	
O=C1CC[C@@H](C(=O)N2CSC[C@@H]2C(=O)Nc2ccc(C(F)(F)F)cc2)N1	-0.952%	
COc1ccc(NC(=O)CNC(=O)Cc2ccccc2)cc1OC	0%	
Cc1cc(OCCCC(=O)Nc2cc(S(=O)(=O)N3CCOCC3)ccc2N2CCOCC2)ccc1Cl		13 µM (active)
Clc1ccc(-c2cccc3nccn23)cc1	-9.65%	
COc1ccc(S(=O)(=O)N(C)C)cc1NC(=O)COC(=O)c1n[nH]c2ccccc12	0.0514%	
O=C(/C=C/[C@H]1O[C@@H](n2cnc3c(NC(=O)c4ccccc4)ncnc32)[C@H](O)[C@@H]1O)NCc1ccccc1	-15.7%	
Cn1c(=O)c2c(SCC(=O)NCC3CCCO3)nc(-c3ccccc3F)nc2n(C)c1=O (stereo not drawn)	28.3%	
Cn1c(=O)c2c(nc(NCCc3ccccc3)n2Cc2ccccc2Br)n(C)c1=O	8.3%	
CNC(=S)NNC(=O)c1ccc(N(C)C)cc1		11.6 µM (active)
COc1cc(OC)cc(C(=O)NCCc2csc3nc(-c4ccccc4F)nn23)c1	-5.31%	
